Results from PubChem BioAssay (NCATS).
Results filed as inconclusive are left out. A call without a number means that no potency is given here. Unmarked numbers belong to inactive results. Activity calls are given as the source filed them. Calls follow the shape of the dose curve; as a rule, active = well fitted curve in the direction sought with a large enough effect; inconclusive = small, poorly fitted or top-dose-only effect, or another doubt; inactive = no such curve, though single readings can be large; an effect the other way counts as inactive or inconclusive.

Tests used:
[1] = target: Furin (Homo sapiens) (UniProt P09958); experiment: Furin counterscreen qHTS for Zika virus inhibitors (AID 1347149); also: nearly all actives have a fitted effect of over 70% in size; also: potency is read from the fitted curve at half-maximal effect
Text: Avindra Nath, Ph.D., National Institute of Neurological Disorders and Stroke (NINDS), Bethesda, MD
Radhakrishnan Padmanabhan, Ph.D., Georgetown University (GU), Washington D.C.
Zika Virus causes congenital defects, including microcephaly and is associated with Guillain-Barre syndrome, eningoencephalitis and myelitis in infected adult. […] Using a target-based approach, we hope to establish a screening paradigm to uncover novel, cell-active NS2B-NS3 protease (Zika Virus) specific inhibitors from NCATS' collection of small molecules using qHTS.
Four assay panel was created to identify potential Zika Virus inhibitors. […]
Human recombinant Furin Serine Protease was purchased from Peprotech (catalog #450-47; full length; Rocky Hill, NJ). […] Plates were then read immediately on a ViewLux High-throughput CCD imager (PerkinElmer, Waltham, MA) equipped with standard UV fluorescence optics (340(30) nm excitation, 450(20) nm emission), then incubated (37C, protected from light) for 15 or 30 minutes (~9% conversion). The change in fluorescence intensity over the 15-minute reaction period was normalized against no-inhibitor and no-enzyme controls and the resulting percent inhibition data were fitted to a 4-parameter Hill equation. […]

[2] = system: Zika virus NS2B-NS3 protease (linked construct); experiment: Confirmatory screen NINDS AMC qHTS for Zika virus inhibitors (AID 1347152); also: top concentration of the series differs between compounds; nearly all actives have a fitted effect of over 70% in size
Procedure, shortened: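 IC50s from 4-parameter Hill fits of percent inhibition, based on AMC fluorescence gain (340/450 nm) over 15 min with 10 microM Bz-Nle-KRR-AMC. Enzyme: 1 nM linked NS2B-NS3 in Tris-HCl pH 8.0; 15-min compound preincubation.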

[3] = system: Zika virus NS2B-NS3 protease (unlinked complex); experiment: Confirmatory screen GU AMC qHTS for Zika virus inhibitors (AID 1347153); also: nearly all actives have a fitted effect of over 70% in size
Procedure, shortened: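 Unlinked enzyme 25 nM, Tris pH 8.0/0.01% Tween 20; cpd 15 min RT, dark; + AMC substrate 10 µM (Km 18.3 µM); 340/450 nm read at t0 and 15 min; % inhibition → 4-param fit.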

[4] = target: N-terminal Xaa-Pro-Lys N-methyltransferase 1 (Homo sapiens) (UniProt Q9BV86); experiment: qHTS Assay for Inhibitors of N-terminal methyltransferase 1 (NTMT1): LOPAC validation of the NTMT1 SAHH-coupled ThioGlo3 Assay (AID 1347143);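 also: SAH from peptide methylation measured as thiol fluorescence via SAHH coupling and ThioGlo3; nearly all actives have a fitted effect of over 70% in size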; also: potency is read from the fitted curve at half-maximal effect
Procedure, shortened: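 Recombinant human NTMT1 (125nM) was pre-incubated 1 min at room temperature with compounds over a concentration range, then a mix of 100uM SAM, 10uM SAHH and 15uM ThioGlo3 (concentrations in added reagent) was added. ThioGlo3 fluorescence (ex 340/em 450nm) after 30 min was normalized to the initial reading.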

[5] = system: Zika virus NS2B-NS3 protease (unlinked); experiment: Optimization of GU AMC qHTS for Zika virus inhibitors: Unlinked NS2B-NS3 protease assay (AID 1347151); also: series mostly up to about 52 µM; nearly all actives have a fitted effect of over 80% in size
Procedure, shortened: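 Fluorescence gain (340/450 nm) over 15 min at room temperature, ~20% conversion, gave percent inhibition fitted to a 4-parameter Hill equation; enzyme was unlinked NS2B-NS3 (25 nM final), pH 8.0 Tris buffer.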

[6] = system: Zika virus NS2B-NS3 protease; experiment: Primary screen GU AMC qHTS for Zika virus inhibitors (AID 1347154); also: nearly all actives have a fitted effect of over 70% in size
Procedure, shortened: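 Unlinked Zika NS2B hydrophilic domain–NS3 protease complex at 25 nM in 10 mM Tris-HCl pH 8.0, 0.01% Tween 20, with an AMC peptide substrate. Fluorescence change (340/450 nm) over 15 min at room temperature, normalized to controls, fitted to 4-parameter Hill.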

N-terminal Xaa-Pro-Lys N-methyltransferase 1 (Homo sapiens), sequence (Q9BV86 whole entry, looked up): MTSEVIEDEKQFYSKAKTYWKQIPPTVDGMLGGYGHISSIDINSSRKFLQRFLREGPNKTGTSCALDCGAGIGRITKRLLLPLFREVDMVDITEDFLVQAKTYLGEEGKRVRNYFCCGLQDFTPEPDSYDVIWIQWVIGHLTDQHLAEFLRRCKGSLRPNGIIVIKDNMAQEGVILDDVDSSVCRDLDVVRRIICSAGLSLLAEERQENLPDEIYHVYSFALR
Furin (Homo sapiens), sequence (P09958 whole entry, looked up): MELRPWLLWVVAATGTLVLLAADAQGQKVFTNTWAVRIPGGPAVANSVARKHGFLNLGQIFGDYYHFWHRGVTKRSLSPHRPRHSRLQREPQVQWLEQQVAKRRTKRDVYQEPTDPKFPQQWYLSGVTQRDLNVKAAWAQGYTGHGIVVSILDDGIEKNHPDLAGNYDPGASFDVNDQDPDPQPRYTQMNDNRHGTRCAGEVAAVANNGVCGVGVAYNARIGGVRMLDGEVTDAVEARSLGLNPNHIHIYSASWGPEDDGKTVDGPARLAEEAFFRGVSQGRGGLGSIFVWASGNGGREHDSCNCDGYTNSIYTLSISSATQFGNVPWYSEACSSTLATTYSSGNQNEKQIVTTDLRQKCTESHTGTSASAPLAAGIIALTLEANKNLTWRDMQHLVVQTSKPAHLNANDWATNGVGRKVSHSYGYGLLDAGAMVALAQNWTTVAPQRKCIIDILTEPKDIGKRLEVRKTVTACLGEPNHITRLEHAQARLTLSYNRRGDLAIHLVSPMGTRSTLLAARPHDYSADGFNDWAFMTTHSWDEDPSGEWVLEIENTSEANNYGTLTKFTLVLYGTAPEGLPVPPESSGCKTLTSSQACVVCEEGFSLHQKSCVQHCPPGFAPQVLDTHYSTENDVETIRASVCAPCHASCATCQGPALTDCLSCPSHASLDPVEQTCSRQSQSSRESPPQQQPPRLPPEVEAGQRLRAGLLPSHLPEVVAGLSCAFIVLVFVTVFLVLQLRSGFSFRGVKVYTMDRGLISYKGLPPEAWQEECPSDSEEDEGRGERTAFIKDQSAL

SMILES: CCOC(=O)c1cnc2c(cnn2CC)c1NN=C(C)C
- Potency [1]: inactive
- outcome [2]: inactive
- outcome [3]: inactive

SMILES: COC(=O)[C@H]1[C@H]2C[C@@H]3c4[nH]c5cc(OC)ccc5c4CCN3C[C@H]2C[C@@H](OC(=O)c2cc(OC)c(OC)c(OC)c2)[C@@H]1OC
- Potency [1]: 27.1 µM (active)
- outcome [2]: inactive
- outcome [3]: inactive

SMILES: CCOC(=O)C1=C(C)NC(C)=C(C(=O)OC)C1c1cccc([N+](=O)[O-])c1 (stereo unspecified)
- Potency [4]: inactive
- Potency [5]: inactive
- outcome [6]: inactive

SMILES: CN(C)C(=O)Oc1ccc[n+](C)c1
- Potency [4]: inactive
- Potency [5]: inactive
- outcome [6]: inactive

SMILES: N[C@@H](COP(=O)(O)O)C(=O)O
- Potency [4]: inactive
- Potency [5]: inactive
- outcome [6]: inactive

SMILES: CC(N=C(NC#N)Nc1ccncc1)C(C)(C)C (stereo unspecified)
- Potency [4]: inactive
- Potency [5]: inactive
- outcome [6]: inactive

SMILES: O=c1[nH]c(=O)n([C@H]2C[C@H](O)[C@@H](CO)O2)cc1Br
- Potency [4]: inactive
- Potency [5]: inactive
- outcome [6]: inactive

SMILES: CC1=NS(=O)(=O)c2cc(Cl)ccc2N1
- Potency [4]: inactive
- Potency [5]: inactive
- outcome [6]: inactive

SMILES: CC(C)(Oc1ccc(CCNC(=O)c2ccc(Cl)cc2)cc1)C(=O)O
- Potency [4]: inactive
- Potency [5]: inactive
- outcome [6]: inactive

SMILES: CC(=O)OCC1=C(C(=O)O)N2C(=O)[C@@H](NC(=O)Cc3cccs3)[C@H]2SC1
- Potency [4]: inactive
- Potency [5]: inactive
- outcome [6]: inactive

SMILES: NC(N)=NC(=O)Cc1c(Cl)cccc1Cl
- Potency [4]: inactive
- Potency [5]: inactive
- outcome [6]: inactive

SMILES: O=C(CCCN1CCC(O)(c2cccc(C(F)(F)F)c2)CC1)c1ccc(F)cc1
- Potency [4]: inactive
- Potency [5]: inactive
- outcome [6]: inactive

SMILES: CCCC(C(=O)OCCN(CC)CC)(c1ccccc1)c1ccccc1
- Potency [4]: inactive
- Potency [5]: inactive
- outcome [6]: inactive

SMILES: C[C@H](CS)C(=O)N1CCC[C@H]1C(=O)O
- Potency [4]: inactive
- Potency [5]: inactive
- outcome [6]: inactive

SMILES: CN(C)CCOC(=O)COc1ccc(Cl)cc1
- Potency [4]: 56.2 µM (active)
- Potency [5]: inactive
- outcome [6]: inactive

SMILES: CC(=O)[C@@]1(O)CC[C@H]2[C@@H]3CCC4=CC(=O)CC[C@]4(C)[C@H]3CC[C@@]21C
- Potency [4]: inactive
- Potency [5]: inactive
- outcome [6]: inactive

SMILES: CC[N+](C)(C)c1cccc(O)c1
- Potency [4]: inactive
- Potency [5]: inactive
- outcome [6]: inactive

SMILES: NC1=NCC2c3ccccc3Cc3ccccc3N12 (stereo unspecified)
- Potency [4]: inactive
- Potency [5]: inactive
- outcome [6]: inactive

SMILES: COc1ccc(CCN(C)CCCC(C#N)(c2cc(OC)c(OC)c(OC)c2)C(C)C)cc1OC (stereo unspecified)
- Potency [4]: inactive
- Potency [5]: inactive
- outcome [6]: inactive

SMILES: CCCCNC(=O)NS(=O)(=O)c1ccc(C)cc1
- Potency [4]: inactive
- Potency [5]: inactive
- outcome [6]: inactive

SMILES: CCCCCN(CCCCC)C(=O)C(CCC(=O)O)NC(=O)c1ccc(Cl)c(Cl)c1 (stereo unspecified)
- Potency [4]: inactive
- Potency [5]: inactive
- outcome [6]: inactive

SMILES: CCCN(CCC)CCc1cccc2c1CC(=O)N2
- Potency [4]: inactive
- Potency [5]: inactive
- outcome [6]: inactive

SMILES: CCCN(CCC)C(=O)C(CCC(=O)O)NC(=O)c1ccccc1 (stereo unspecified)
- Potency [4]: inactive
- Potency [5]: inactive
- outcome [6]: inactive

SMILES: NC(=O)N1c2ccccc2C=Cc2ccccc21
- Potency [4]: inactive
- Potency [5]: inactive
- outcome [6]: inactive

SMILES: CC(=O)OC(C)C[N+](C)(C)C (stereo unspecified)
- Potency [4]: inactive
- Potency [5]: inactive
- outcome [6]: inactive

SMILES: CN1CCN(C2=Nc3ccccc3Oc3ccc(Cl)cc32)CC1
- Potency [4]: inactive
- Potency [5]: inactive
- outcome [6]: inactive

SMILES: COc1cc(C(=O)OCCCN2CCCN(CCCOC(=O)c3cc(OC)c(OC)c(OC)c3)CC2)cc(OC)c1OC
- Potency [4]: inactive
- Potency [5]: inactive
- outcome [6]: inactive

SMILES: CN=C(NC#N)NCCSCc1nc[nH]c1C
- Potency [4]: inactive
- Potency [5]: inactive
- outcome [6]: inactive

SMILES: CCCN1C[C@H](CSC)C[C@@H]2c3cccc4[nH]cc(c34)C[C@H]21
- Potency [4]: inactive
- Potency [5]: inactive
- outcome [6]: inactive

SMILES: CC(C(=O)O)c1ccc(CC2CCCC2=O)cc1 (stereo unspecified)
- Potency [4]: inactive
- Potency [5]: inactive
- outcome [6]: inactive

SMILES: NC/C=C/C(=O)O
- Potency [4]: inactive
- Potency [5]: inactive
- outcome [6]: inactive

SMILES: C[C@]12CCC(=O)C=C1CC[C@@H]1[C@@H]2CC[C@@]2(C)[C@H]1CC[C@]2(O)C(=O)CO
- Potency [4]: inactive
- Potency [5]: inactive
- outcome [6]: inactive

SMILES: CN(C)C(=O)Oc1cccc([N+](C)(C)C)c1
- Potency [4]: inactive
- Potency [5]: inactive
- outcome [6]: inactive

SMILES: O=C(O)CP(=O)(O)O
- Potency [4]: inactive
- Potency [5]: inactive
- outcome [6]: inactive

SMILES: Cc1nnc(SCC2=C(C(=O)O)N3C(=O)[C@@H](NC(=O)Cn4cnnn4)[C@H]3SC2)s1
- Potency [4]: 50.1 µM (active)
- Potency [5]: inactive
- outcome [6]: inactive

SMILES: Nc1c2c(nc3ccccc13)CCCC2O (stereo unspecified)
- Potency [4]: inactive
- Potency [5]: inactive
- outcome [6]: inactive

SMILES: CCC(=O)c1ccc2c(c1)N(CCCN(C)C)c1ccccc1S2
- Potency [4]: 39.8 µM (active)
- Potency [5]: inactive
- outcome [6]: inactive

SMILES: CC(C)[N+](C)(CCOC(=O)C1c2ccccc2Oc2ccccc21)C(C)C
- Potency [4]: inactive
- Potency [5]: inactive
- outcome [6]: inactive

SMILES: COCCOC(=O)C1=C(C)NC(C)=C(C(=O)OC(C)C)C1c1cccc([N+](=O)[O-])c1 (stereo unspecified)
- Potency [4]: inactive
- outcome [6]: inactive

SMILES: CCCNC(C)C(=O)Nc1ccccc1C (stereo unspecified)
- Potency [4]: inactive
- Potency [5]: inactive
- outcome [6]: inactive

SMILES: Cc1ccc(Cl)c(Nc2ccccc2C(=O)O)c1Cl
- Potency [4]: inactive
- outcome [6]: inactive
